ALOX12 inh – inhibitors of human 12S-lipoxygenase ALOX12 | P18054 | purified 12hLO, xylenol orange hydroperoxide absorbance | Potency, µM (titrated, usually from 108 µM), without a hit: at the top dose activity change, negative = inhibition, actives largely listed as inhibitors | 580,000 compounds, 1.1% hits; note: potency is the fitted concentration of half-maximal effect
Target sequence (P18054 whole entry, looked up): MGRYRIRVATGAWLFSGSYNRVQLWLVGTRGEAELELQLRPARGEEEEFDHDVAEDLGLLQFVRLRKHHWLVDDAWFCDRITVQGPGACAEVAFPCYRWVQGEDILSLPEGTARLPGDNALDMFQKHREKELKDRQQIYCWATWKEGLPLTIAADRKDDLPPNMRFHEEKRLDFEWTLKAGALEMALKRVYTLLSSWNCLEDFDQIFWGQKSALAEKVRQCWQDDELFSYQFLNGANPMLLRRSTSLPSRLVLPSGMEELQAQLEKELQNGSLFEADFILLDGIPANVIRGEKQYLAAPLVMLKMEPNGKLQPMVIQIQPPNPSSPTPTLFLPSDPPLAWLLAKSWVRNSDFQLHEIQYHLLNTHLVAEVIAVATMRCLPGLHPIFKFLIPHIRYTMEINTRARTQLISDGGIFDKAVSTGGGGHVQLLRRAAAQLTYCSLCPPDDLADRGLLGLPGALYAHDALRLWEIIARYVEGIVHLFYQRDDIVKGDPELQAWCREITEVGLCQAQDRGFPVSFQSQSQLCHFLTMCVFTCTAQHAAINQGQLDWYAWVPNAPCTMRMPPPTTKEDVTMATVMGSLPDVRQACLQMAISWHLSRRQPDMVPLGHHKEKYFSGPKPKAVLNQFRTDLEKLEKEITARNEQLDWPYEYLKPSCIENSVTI
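Purified human 12hLO at 150 nM in 25 mM Hepes, 0.01% Triton X-100, pH 7.0, preincubated 15 min at room temperature with compound. Reaction started with 40 uM arachidonic acid, 30 min at room temperature. Hydroperoxide measured by Fe-xylenol orange, 573/405 nm absorbance ratio.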
HT1080-NT tox – kills 2HG-producing HT-1080-NT fibrosarcoma cells; 360,000 compounds, 1.6% hits; HT-1080-NT fibrosarcoma viability, CellTiter-Glo ATP luminescence, 48 h; Potency, µM (series often up to 46.1 µM), for inactives: at the highest dose activity, negative = less viability, usual class: cytotoxic; AID 686970;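 note: NT is the 2HG producing partner of a matched IDH1 knockdown line; potency is the fitted concentration of half-maximal effect; 0% = DMSO-treated cells and -100% = media-only wells without cells; nearly all actives have a fitted effect of over 55% in size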
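HT-1080-NT; 750 cells/well; 5% FBS RPMI; 48 h compound, 37 degrees C; CellTiter-Glo luminescence; curve fitting and curve-class assignment.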
IL1B secr inh – inhibitors of inflammasome signaling (IL-1 beta secretion); THP-1 LPS/ATP IL-1B secretion, AlphaLISA, 16 h; hits give low values; activity change, % at 57.5 µM; 360,000 compounds, 4.7% hits; AID 743279; in the data active = activity change below about -50%; inconclusive = mostly about -30% to -49%
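Secreted IL-1B measured by AlphaLISA bead assay after 16 h compound exposure of THP-1 cells; compounds (final up to 57.5 uM) added 1 h before LPS (250 ng/mL) and ATP (1.25 mM) stimulation; lower signal means less secretion.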
HT1080 IDH1KD tx – toxicity to HT-1080 IDH1 knockdown cells (counter line) | HT-1080 IDH1 knockdown viability, ATP luminescence, 48 h | Potency, µM (doses to about 46.1 µM), inactives show at the top dose activity, negative = toxicity, actives largely listed as cytotoxic | 360,000 compounds, 2% hits | AID 686971;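 note: potency is the fitted concentration of half-maximal effect; 0% = DMSO wells and -100% = cell-free medium wells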
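% activity derives from luminescence (CellTiter-Glo), normalised to DMSO and no-cell wells. HT-1080-IDH1KD cells, 750/well, had 48 h compound exposure at 37 °C.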
DT40 TDP1 no CPT – qHTS for Inhibitors of human tyrosyl-DNA phosphodiesterase 1 (TDP1): qHTS in cells in absence of CPT; DT40 Tdp1-/- hTDP1 cells, no CPT, ATP luminescence, 48 h; Potency, µM (top dose mostly 46.2 µM), for inactives: at the top dose activity change, negative = growth inhibition, most hits filed as inhibitors; 420,000 compounds, 15% hits; note: potency is the fitted concentration of half-maximal effect; nearly all actives have a fitted effect of over 55% in size
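Chicken DT40 Tdp1-/- cells complemented with human TDP1, screened without camptothecin (DMSO vehicle only), 400 cells/well. Compounds pin-transferred, cells incubated at 37 °C for at least 48 hr. Growth read as ATP-dependent luminescence (CellTiter-Glo, 30 min at RT).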
DT40 TDP1 CPT – growth inhibition of DT40 Tdp1-/-;hTDP1 cells with camptothecin (screen for TDP1 inhibitors); chicken DT40 Tdp1-/-;hTDP1 cells + 20 nM CPT, ATP luminescence, 48 h; Potency, µM (titrated, usually from 46.2 µM), without a hit: at the top dose activity change, negative = growth inhibition, most hits filed as inhibitors; 420,000 compounds, 12% hits; note: potency is the fitted concentration of half-maximal effect; nearly all actives have a fitted effect of over 55% in size
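Chicken DT40 Tdp1-/- cells complemented with human TDP1, 400 cells/well, exposed to compounds plus 20 nM camptothecin for at least 48 h at 37 C; viability read as ATP content by CellTiter-Glo luminescence.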
Starred values were filed as active, the others as inactive; ? = inconclusive; / = no result shown; [ ] = remark or other dose. This excerpt belongs to a sample that is enriched for hits. Unless noted, calls come from the whole dose curve; as a rule, active = well fitted curve in the direction sought with a large enough effect; inconclusive = small, poorly fitted or top-dose-only effect, or another doubt; inactive = no such curve, though single readings can be large; an effect the other way counts as inactive or inconclusive. Unless noted, % is set by controls: 0 for no effect and ±100 for the full control effect.

SMILES | ALOX12 inh | HT1080-NT tox | IL1B secr inh | HT1080 IDH1KD tx | DT40 TDP1 no CPT | DT40 TDP1 CPT
COc1cccc(N2CCN(S(=O)(=O)c3cc(-c4cc(C)no4)ccc3C)CC2)c1 | -15% | / | / | / | 18µM* | ?
Cc1cc2c(c(=O)n1CCN(C)C)C(c1c(Cl)cccc1Cl)C(C#N)=C(N)O2 (configuration not stated) | 1% | / | / | / | / | /
O=C(NNC(=O)c1cccc2ccccc12)c1ccc(-c2ccccc2)cc1 | 11% | -1% | -20 | 1% | ? | ?
Cn1c(=O)c2c(-c3ccccc3)n(-c3ccc(N)cc3)cc2n(C)c1=O | ? | -12% | 5 | 1% | 15µM* | ?
CC1CCc2c(nc3ncnn3c2NCCc2ccccc2F)C1 (configuration not stated) | -3% | -2% | / | -9% | 13µM* | ?
CCCCc1cc(=O)oc2cc(C)c3c(C)coc3c12 | -29% | / | / | / | ? | 15µM*
C=CCNCc1cccc(Br)c1 | -20% | / | / | / | / | /
COc1ccc(-c2cc(C(=O)N3CCCCC3)c3ccccc3n2)cc1 | 8% | -7% | -26 | -1% | ? | 16µM*
Cc1ccc(C(=O)OCC(=O)c2ccco2)s1 | 32µM* | / | / | / | / | /
Cc1ccc(NC(=O)C(Cc2ccccc2)NC(=O)OCc2ccccc2)cc1C (configuration not stated) | -28% | -12% | 14 | -5% | 23µM* | ?
COCC(=O)N(C1CCOCC1)C1CCN(C(=O)c2cccc(C)c2)CC1 | 14% | / | / | / | / | /
CCN(CC)C(=O)CSc1nnc(COc2ccc(OC)cc2)n1N | 0% | 12% | 0 | 9% | -5% | 4%
CCCCC[C@H](C)N1C[C@H](COCc2ccccc2)Oc2cc(N3CCC[C@@H]3COC)ccc2S1(=O)=O | -5% | 1% | 0 | -2% | ? | ?
COc1cc(O)c(C(CCN2CCN(c3ccccc3)CC2)c2ccc3c(c2)OCO3)c(OC)c1 (configuration not stated) | -21% | -15% | ? | -24% | 16µM* | 23µM*
COc1ccc(C(C)NC(=O)CCOc2ccc(Cl)cc2)cc1F (configuration not stated) | 3% | / | / | / | / | /
CCCOc1ccc(C(O)C(CN2CCOCC2)c2ccccc2)cc1 (configuration not stated) | -30% | -1% | -2 | 1% | -12% | 10%
CC(C)N(Cc1nccn1C)C(=O)c1cc(COc2ccc(-n3cncn3)cc2)on1 | -17% | -3% | 0 | 0% | ? | -24%
CN(C)c1ccc(-c2c3ccccc3nc3ccccc23)cc1 | / | / | / | / | -25% | ?
COC(=O)CSc1nsc(SCC(=O)OC)c1C#N | -10% | 0% | -100* | ? | -19% | -33%
CCOc1ccc(-n2ccnc(NCc3ccccc3)c2=O)cc1 | -67% | / | / | / | / | /
COc1cc(C(=O)N/N=C/c2sc(=O)n(-c3ccccc3)c2Cl)cc(OC)c1OC | 2% | 0% | -71* | 11% | ? | ?
COCCOC1CN(C2CCN(Cc3ccc(C)o3)CC2)C12CCCCC2 (configuration not stated) | 19% | / | / | / | / | /
CC(C)CCn1c(CN2CCN(Cc3ccccc3)CC2)nc2c1c(=O)n(C)c(=O)n2C | -20% | -1% | 0 | -1% | 16µM* | ?
CCOc1ccc(CNc2ccc3c(c2)ncn3C)cc1 | ? | 5% | -6 | 1% | ? | -12%
